# Laboratory results from PubChem BioAssay (EPA / NIEHS).
# The source holds several records for some structures; these can differ, active in one and inactive in another. Calls of active or inactive are those of the source. The calls were made as follows: active = hit-call score of the fitted dose curve at least 0.9, where 1 is the maximum; inactive = score below 0.9.
# Assay: CCTE_Shafer_MEA_dev_inter_network_spike_interval_mean: CCTE's Neural Network Formation Assay for Mean Inter-network Spike Interval, Shafer Lab (AID 2284047);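 as to AC50: potency for a decrease in mean inter-network spike interval below DMSO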
# Experimental: CCTE_Shafer_MEA_dev assay is conducted using Axion Biosystems 48 well microelectrode array (MEA) plates and Maestro recording system. Each well of the MEA plate contains a grid of 16 microelectrodes embedded in the culture surface. Electrically active cells, such as neurons, can be cultured over the electrodes, and electrical activity in these cells can be recorded extracellularly. The spontaneous firing of neurons is captured from each electrode on a microsecond timescale providing both temporally and spatially precise data. […] The CCTE_Shafer_MEA_dev assay uses primary cultures of rat cortical neurons. Recordings are made on days post-plating 5, 7, 9 and 12. As these cultures mature over time, neural networks develop functional activity and form cohesive networks in which electrical activity can be highly coordinated. CCTE_Shafer_MEA_dev_inter_network_spike_interval_mean is 1 of 19 assay components of the CCTE_Shafer_MEA_dev assay. It measures the average time interval between network spikes (temporally-clustered groups of actional potential firing across multiple electrodes) as the average time between peaks of consecutive network spikes during a recording in a microelectrode array (MEA) using Axion Biosystems Maestro 768 channel amplifier with the AxIS adaptive spike detector. To collapse across multiple recordings made on days post-plating 5, 7, 9 and 12, the trapezoidal area-under-the-curve of the component is calculated.Data from the assay component CCTE_Shafer_MEA_dev_inter_network_spike_interval_mean was analyzed into 1 assay endpoint. This assay endpoint, CCTE_Shafer_MEA_dev_inter_network_spike_interval_mean, was analyzed in the negative analysis fitting direction relative to DMSO as the negative control and baseline of activity. Using a type of functional reporter, gain or loss-of-signal activity can be used to understand electrical activity.
# On the day prior to culture, each well was coated thoroughly with 150 uL of 0.05% polyethyleneimine (PEI, Sigma Cat P3143) in 50 mM HEPES (Sigma Cat H7523) at a pH of 8. The plate was incubated at 37C for one hour. PEI was rinsed out with 500 uL of sterile water three times. Plates were stored at 4C until the day of culture. This culture was plated at a seeding density of 1.5 x 10^5 cells/well on a 48-well MEA plate, prepared as described above. Cells were administered via a 25 uL media/laminin ([…]; Sigma Cat L2020-1MG) drop directly onto the microelectrode array, as adding the cells with the laminin results in better attachment than pre-coating with laminin. After 2 hours, an additional 475 uL of cortical media was added and the cells returned to the incubator. Exposure starts at day 0 of plating and is continued over twelve days of network development until the experiment is terminated. Cells are fed with fresh medium on DIV 5 and 9, following the recordings on those days. The entire volume of media in the well is exchanged and any vehicle or compound treatment is renewed. Complete details are found in OP-NHEERL/ISTD/SBB/TJS/2015-03-r0 (available on request, email shafer.tim@epa.gov). Measurement of the electrical activity is non-invasive, and recordings can be made from the same plate over multiple different days of the culture. In cortical neurons, this allows for the measurement of extracellular action potentials over the period during which networks form in the MEA plate.
SMILES,AC50,outcome
[CH3][Hg][Cl],0.0057 µM (active),–
C=CCN1CC[C@]23c4c5ccc(O)c4O[C@H]2C(=O)CC[C@@]3(O)[C@H]1C5,–,inactive
CCOP(=O)(OCC)SCSCC,–,inactive
CC1(C)C(C=C(Cl)Cl)C1C(=O)O[C@H](C#N)c1cccc(Oc2ccccc2)c1 (stereo not given in full),1.03 µM (active),–
[Cd+2].[Cl-].[Cl-],0.014 µM (active),–
C/C(=C/C=C/[C@@H](C)C(=O)O)[C@H]1CN[C@H](C(=O)O)[C@H]1CC(=O)O,0.16 µM (active),inactive
CC1(C)[C@H](C=C(Cl)Cl)[C@@H]1C(=O)O[C@@H](C#N)c1cccc(Oc2ccccc2)c1,–,inactive
CCOP(=S)(OCC)SCS(=O)C(C)(C)C (stereo not given),–,inactive
COC(=O)[C@H]1[C@@H](OC(=O)c2ccccc2)C[C@@H]2CC[C@H]1N2C,–,inactive
O.O.O.O.O.[Cd+2].[Cd+2].[Cl-].[Cl-].[Cl-].[Cl-],0.0384 µM (active),–
O=[As]O,–,inactive
C[n+]1ccc(-c2ccccc2)cc1,–,inactive
CC1(C)C(C=C(Cl)c2ccc(Cl)cc2)C1C(=O)OC(C#N)c1ccc(F)c(Oc2ccccc2)c1 (stereo not given),4.11 µM (active),–
CC1(C)[C@H](C=C(Cl)Cl)[C@H]1C(=O)OCc1c(F)c(F)cc(F)c1F,–,inactive
CC1(C)[C@H](C(=O)O[C@H](C#N)c2cccc(Oc3ccccc3)c2)[C@@H]1C=C(Br)Br,–,inactive
c1ccc2cc3c(cc2c1)-c1cccc2cccc-3c12,–,inactive
CCOP(=O)(Oc1cnc(C(C)(C)C)nc1)OC(C)C (stereo not given),–,inactive
CP(=O)(O)CCC(N)C(=O)O (stereo not given),–,inactive
CN1C(=O)CN=C(c2ccccc2)c2cc(Cl)ccc21,–,inactive
Cc1ccc(OP(=O)(Oc2ccc(C)cc2)Oc2ccc(C)cc2)cc1 (tested in a mixture with another compound),–,inactive

SMILES,AC50,outcome
CC(C)CCCCCCCOP(=O)(Oc1ccccc1)Oc1ccccc1,–,inactive
C#CCN(C)[C@H](C)Cc1ccccc1,–,inactive
c1ccc2c(c1)cc1ccc3cccc4ccc2c1c34,–,inactive
C[C@H](N)Cc1ccccc1,–,inactive
Brc1ccc(Oc2cc(Br)c(Br)cc2Br)c(Br)c1,–,inactive
COP(=O)(OC)SCN1C(=O)c2ccccc2C1=O,–,inactive
[CH3][Sn]([CH3])[CH3],–,inactive
CNC(=N[N+](=O)[O-])NCC1CCOC1 (stereo not given),–,inactive
CCOP(=O)(OCC)OC(Cl)C(Cl)(Cl)Cl (stereo not given),–,inactive
CN[C@]1(c2ccccc2Cl)CCCCC1=O,–,inactive
CC(=O)[O-].[Tl+],–,inactive
CC1CCCC1.[C-]#[O+].[C-]#[O+].[C-]#[O+].[Mn],–,inactive
CC(=O)[O-].CC(=O)[O-].O.O.O.[Pb+2],–,inactive
C[n+]1ccc(-c2cc[n+](C)cc2)cc1,0.76 µM (active),–
NCCc1cc(O)c(O)cc1O,–,inactive
Brc1ccc(Oc2ccc(Br)cc2Br)c(Br)c1,–,inactive
O=C(O)CNCP(=O)(O)O,–,inactive
CC1(C)[C@@H](C=C(Cl)Cl)[C@@H]1C(=O)O[C@@H](C#N)c1ccc(F)c(Oc2ccccc2)c1,–,inactive
CP(=O)(O)CC[C@H](N)C(=O)O,–,inactive
